According to PubChem BioAssay (Tox21):
Values joined by “and” are separate entries in the source; they are usually repeats but may differ in a detail not shown here. Identical values can stand only once. Results filed as inconclusive are left out. Where a call stands in place of a potency, no number is given. Active and inactive are the calls of the source. Unless noted, calls come from the whole dose curve; as a rule, active = well fitted curve in the direction sought with a large enough effect in the repeat runs; inconclusive = weak or mixed curves; inactive = no such curve, though single readings can be large; an effect the other way counts as inactive or inconclusive.

What was measured:
[1] = qHTS assay to identify small molecule antagonists of the glucocorticoid receptor (GR) signaling pathway - cell viability counter screen (AID 720693); note: nearly all actives have a fitted effect of over 55% in size; note: potency is the fitted concentration of half-maximal effect
[2] = qHTS assay for identifying genotoxic compounds that show differential cytotoxicity against isogenic chicken DT40 cell lines with known DNA damage response pathways - wild type cell line (AID 743012); note: nearly all actives have a fitted effect of over 60% in size; note: potency is the fitted concentration of half-maximal effect
Summary of the method: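 Parental DNA repair-proficient DT40 cells, 300 per well, were pre-incubated ~0.5 h at 37 C/5% CO2, pin-dosed with compounds in DMSO, then incubated 40 h. Viability was read as CellTiter-Glo luminescence after 30 min at room temperature.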

[3] = qHTS assay for identifying genotoxic compounds that show differential cytotoxicity against isogenic chicken DT40 cell lines with known DNA damage response pathways - Rev3 mutant cell line (AID 743014); note: nearly all actives have a fitted effect of over 55% in size; note: potency is the fitted concentration of half-maximal effect
[4] = qHTS assay for identifying genotoxic compounds that show differential cytotoxicity against isogenic chicken DT40 cell lines with known DNA damage response pathways - Rad54/Ku70 mutant cell line (AID 743015); note: nearly all actives have a fitted effect of over 60% in size; note: potency is the fitted concentration of half-maximal effect
[5] = qHTS assay to identify small molecule antagonists of the androgen receptor (AR) signaling pathway - cell viability counter screen (AID 743033; note: nearly all actives have a fitted effect of over 45% in size; note: potency is the fitted concentration of half-maximal effect)
[6] = biological target: Androgen receptor (Homo sapiens) (UniProt P10275); test: qHTS assay to identify small molecule antagonists of the androgen receptor (AR) signaling pathway (AID 743035; active = well fitted inhibition curve with a large enough effect in the signal ratio in the repeat runs, not every such curve was filed as active; the % refers to the signal ratio; note: potency is the fitted concentration of half-maximal effect)
Summary of the method: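 HEK293 cells stably carrying a UAS-driven beta-lactamase reporter (AR-UAS-bla GripTite) were plated for 4 h at 37C, then given compound and the agonist R1881 and incubated 16 h. Reporter activity was read by LiveBLAzer B/G FRET fluorescence after 2 h at room temperature.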

[7] = biological target: Androgen receptor (Homo sapiens) (UniProt P10275); test: qHTS assay to identify small molecule agonists of the androgen receptor (AR) signaling pathway using the MDA cell line (AID 743040; note: nearly all actives have a fitted effect of over 20% in size)
Summary of the method: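 MDA-kb2 breast carcinoma cells stably carrying an MMTV-driven luciferase reporter (AR- and GR-responsive) were seeded and held 5 h at 37C, 0% CO2, then exposed to compounds in DMSO for 16 h. Luminescence was read 30 min after ONE-Glo addition.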

[8] = biological target: Androgen receptor (Homo sapiens) (UniProt P10275); test: qHTS assay to identify small molecule antagonists of the androgen receptor (AR) signaling pathway using the MDA cell line (AID 743042; note: nearly all actives have a fitted effect of over 55% in size)
Summary of the method: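 MDA-kb2 cells (human breast carcinoma, stably carrying an MMTV-luciferase reporter responsive to AR and GR) were plated at 3,000 cells/well and preincubated 5 hr at 37C, then given compound plus R1881 agonist for 16 h. ONE-Glo luminescence was read.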

[9] = qHTS assay to identify small molecule antagonists of the thyroid receptor (TR) signaling pathway - cell viability counter screen (AID 743064); note: nearly all actives have a fitted effect of over 50% in size; note: potency is the fitted concentration of half-maximal effect
Summary of the method: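 CellTiter-Fluor readout, 30 min at 37 °C/5% CO2, following 23.5 h incubation of GH3.TRE-Luc cells with test compound and 1 nM T3 (final).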

[10] = qHTS assay to identify small molecule antagonists of the thyroid receptor (TR) signaling pathway (AID 743065); note: nearly all actives have a fitted effect of over 55% in size; note: potency is the fitted concentration of half-maximal effect
Summary of the method: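 GH3.TRE-Luc rat pituitary cells carrying two TR response elements driving luciferase were plated for 4 h, given compound plus 1 nM T3 (final), and incubated 23.5 h at 37 C. ONE-Glo luminescence measured reporter inhibition; CellTiter-Fluor fluorescence tracked cytotoxicity.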

[11] = system: thyroid hormone receptor (rat, GH3 cells); test: qHTS assay to identify small molecule agonists of the thyroid receptor (TR) signaling pathway (AID 743066; calls by dose curve)
[12] = qHTS assay to identify small molecule antagonists of the estrogen receptor alpha (ER-alpha) signaling pathway - cell viability counter screen (AID 743074; calls by dose curve; note: nearly all actives have a fitted effect of over 45% in size)
[13] = qHTS assay to identify small molecule antagonists of the estrogen receptor alpha (ER-alpha) signaling pathway using the BG1 cell line - cell viability counter screen (AID 743081);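 note: compound given together with 17beta-estradiol as the ER stimulus; nearly all actives have a fitted effect of over 45% in size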; note: potency is the fitted concentration of half-maximal effect
[14] = biological target: Aromatase (Homo sapiens) (UniProt P11511); test: qHTS assay to identify aromatase inhibitors (AID 743083); note: nearly all actives have a fitted effect of over 55% in size; note: potency is the fitted concentration of half-maximal effect
[15] = qHTS assay to identify small molecule antagonists of the androgen receptor (AR) signaling pathway using the MDA cell line - cell viability counter screen (AID 743041; note: nearly all actives have a fitted effect of over 45% in size; note: potency is the fitted concentration of half-maximal effect)
Summary of the method: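 MDA-kb2 AR-luc human breast carcinoma cells (MMTV-luciferase, AR/GR responsive) were treated with compounds plus R1881 agonist for 16 h at 37 °C. Viability was read as CellTiter-Fluor fluorescence in the same wells as the reporter assay.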

[16] = biological target: Estrogen receptor (Homo sapiens) (UniProt P03372); test: qHTS assay to identify small molecule antagonists of the estrogen receptor alpha (ER-alpha) signaling pathway (AID 743069; active = well fitted curve in the direction sought with a large enough effect in the signal ratio in the repeat runs, not every such curve was filed as active; the % refers to the signal ratio)
Summary of the method: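 HEK293 cells stably carrying an ER-alpha-UAS-bla beta-lactamase reporter were pre-cultured overnight in 2% charcoal-stripped FBS medium. Test compounds in DMSO were added together with 17beta-estradiol for 18 hr at 37C. Read-out was fluorescence after 2 hr with LiveBLAzer B/G FRET substrate at room temperature.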

[17] = biological target: Estrogen receptor (Homo sapiens) (UniProt P03372); test: qHTS assay to identify small molecule agonists of the estrogen receptor alpha (ER-alpha) signaling pathway (AID 743075; calls by dose curve; note: potency is the fitted concentration of half-maximal effect)
[18] = biological target: Androgen receptor (Homo sapiens) (UniProt P10275); test: qHTS assay to identify small molecule agonists of the androgen receptor (AR) signaling pathway (AID 743036; active = well fitted activation curve with a large enough effect in the signal ratio in the repeat runs, with a control signal flat, not every such curve was filed as active; the % refers to the signal ratio)
Summary of the method: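 Following a 4 h settling period, AR-UAS-bla HEK293 cells were dosed with compounds for 16 h at 37C. A 2 h room-temperature incubation with LiveBLAzer B/G FRET substrate preceded the fluorescence measurement.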

[19] = biological target: Estrogen receptor (Homo sapiens) (UniProt P03372); test: qHTS assay to identify small molecule agonists of the estrogen receptor alpha (ER-alpha) signaling pathway using the BG1 cell line (AID 743079); note: nearly all actives have a fitted effect of over 20% in size
[20] = qHTS assay to identify small molecule antagonists of the estrogen receptor alpha (ER-alpha) signaling pathway using the BG1 cell line (AID 743080; calls by dose curve;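 note: BG1 cells stimulated with 17beta-estradiol alongside compound; series mostly up to about 70 µM; nearly all actives have a fitted effect of over 25% in size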)
Summary of the method: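 Quantitative HTS on the Tox21 10K library: BG1 cells with endogenous ER-alpha and ERE-luciferase reporter, 17beta-estradiol stimulation, 21.5 h compound exposure, luminescence endpoint with parallel fluorescence cytotoxicity counter-read.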

Chain of Aromatase (Homo sapiens) (P11511 whole entry, looked up): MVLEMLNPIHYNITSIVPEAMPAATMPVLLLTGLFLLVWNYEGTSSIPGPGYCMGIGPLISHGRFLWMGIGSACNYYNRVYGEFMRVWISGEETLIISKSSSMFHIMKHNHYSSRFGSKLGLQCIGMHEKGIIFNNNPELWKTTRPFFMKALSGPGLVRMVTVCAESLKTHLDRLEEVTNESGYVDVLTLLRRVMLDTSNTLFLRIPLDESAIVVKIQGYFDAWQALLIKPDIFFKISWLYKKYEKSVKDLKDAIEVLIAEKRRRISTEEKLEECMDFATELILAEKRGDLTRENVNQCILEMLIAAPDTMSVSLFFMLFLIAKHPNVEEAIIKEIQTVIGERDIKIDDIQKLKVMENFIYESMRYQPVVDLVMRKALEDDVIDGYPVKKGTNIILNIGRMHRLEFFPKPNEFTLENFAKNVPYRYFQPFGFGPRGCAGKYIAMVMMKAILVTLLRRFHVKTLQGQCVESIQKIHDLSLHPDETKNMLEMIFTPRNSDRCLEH
Chain of Estrogen receptor (Homo sapiens) (P03372 whole entry, looked up): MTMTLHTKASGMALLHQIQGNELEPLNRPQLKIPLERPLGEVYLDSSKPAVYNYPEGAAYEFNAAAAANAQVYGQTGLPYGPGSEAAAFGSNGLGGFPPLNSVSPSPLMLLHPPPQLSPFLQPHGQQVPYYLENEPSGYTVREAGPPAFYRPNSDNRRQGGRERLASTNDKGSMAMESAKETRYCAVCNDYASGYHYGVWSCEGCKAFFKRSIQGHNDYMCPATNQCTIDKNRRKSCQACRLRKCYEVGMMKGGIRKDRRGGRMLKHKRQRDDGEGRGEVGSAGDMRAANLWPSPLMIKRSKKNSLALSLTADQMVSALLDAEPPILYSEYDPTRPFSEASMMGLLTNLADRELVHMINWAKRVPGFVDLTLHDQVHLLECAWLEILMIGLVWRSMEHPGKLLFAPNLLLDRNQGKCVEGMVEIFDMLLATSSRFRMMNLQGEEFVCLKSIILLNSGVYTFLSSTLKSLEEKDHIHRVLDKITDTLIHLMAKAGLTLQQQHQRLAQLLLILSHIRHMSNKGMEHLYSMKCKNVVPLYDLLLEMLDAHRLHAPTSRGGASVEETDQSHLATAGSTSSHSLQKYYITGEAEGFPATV
Chain of Androgen receptor (Homo sapiens) (P10275 whole entry, looked up): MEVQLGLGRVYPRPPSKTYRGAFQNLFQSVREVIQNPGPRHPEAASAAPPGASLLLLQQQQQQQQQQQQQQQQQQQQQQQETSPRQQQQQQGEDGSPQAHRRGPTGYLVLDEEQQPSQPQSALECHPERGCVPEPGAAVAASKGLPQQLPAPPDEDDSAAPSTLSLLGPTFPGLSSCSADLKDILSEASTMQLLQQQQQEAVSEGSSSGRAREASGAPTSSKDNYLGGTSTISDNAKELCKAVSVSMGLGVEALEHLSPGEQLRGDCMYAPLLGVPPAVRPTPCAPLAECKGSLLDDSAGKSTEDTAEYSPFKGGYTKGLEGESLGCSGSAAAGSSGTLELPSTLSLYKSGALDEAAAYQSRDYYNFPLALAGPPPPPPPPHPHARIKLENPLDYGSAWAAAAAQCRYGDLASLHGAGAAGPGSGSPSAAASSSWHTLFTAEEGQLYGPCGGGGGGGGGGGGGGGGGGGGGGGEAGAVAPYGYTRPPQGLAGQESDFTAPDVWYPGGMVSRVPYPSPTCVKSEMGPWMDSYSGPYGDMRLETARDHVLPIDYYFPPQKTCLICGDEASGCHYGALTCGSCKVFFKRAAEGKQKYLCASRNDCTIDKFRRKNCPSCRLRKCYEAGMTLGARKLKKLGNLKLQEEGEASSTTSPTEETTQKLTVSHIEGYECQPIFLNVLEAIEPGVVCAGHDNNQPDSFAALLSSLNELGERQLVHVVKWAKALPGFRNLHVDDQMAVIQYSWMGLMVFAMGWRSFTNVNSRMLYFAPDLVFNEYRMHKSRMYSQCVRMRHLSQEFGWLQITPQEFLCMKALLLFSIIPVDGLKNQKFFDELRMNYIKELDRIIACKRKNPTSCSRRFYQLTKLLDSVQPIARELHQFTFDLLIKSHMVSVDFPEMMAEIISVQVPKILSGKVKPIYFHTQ

## Cc1cc(N=Nc2ccccc2C)ccc1N
[1]
  Potency: 49 µM (active)
[2]
  Potency: 27.3 µM (active)
[3]
  Potency: 54.5 µM (active) and 48.6 µM (active)
[4]
  Potency: 27.3 µM (active) and 19.3 µM (active)
[5]
  Potency: inactive
[6]
  Potency: 21.9 µM (active)
[7]
  Potency: inactive
[8]
  Potency: inactive
[9]
  Potency: 24.3 µM (active)
[10]
  Potency: 7.7 µM (active) and 27.3 µM (active)
[11]
  outcome: inactive
[12]
  Potency: inactive
[13]
  Potency: 24.3 µM (active) and 27.3 µM (active)
[14]
  Potency: inactive

## O=[N+]([O-])c1ccc(Oc2ccc(C(F)(F)F)cc2[N+](=O)[O-])cc1
[1]
  Potency: inactive
[2]
  Potency: 19.3 µM (active)
[3]
  Potency: 17.2 µM (active)
[4]
  Potency: 24.3 µM (active)
[5]
  Potency: inactive
[15]
  Potency: inactive
[9]
  Potency: inactive
[11]
  outcome: inactive
[16]
  Potency: inactive
[12]
  Potency: inactive
[17]
  Potency: inactive
[13]
  Potency: inactive
[14]
  Potency: inactive

## CC[C@H]1C[C@@H]2C[C@H]3c4[nH]c5ccc(OC)cc5c4CCN(C2)[C@@H]13
[1]
  Potency: inactive
[2]
  Potency: 23.9 µM (active)
[3]
  Potency: 47.7 µM (active)
[4]
  Potency: 53.5 µM (active)
[5]
  Potency: inactive
[18]
  Potency: inactive
[7]
  Potency: inactive
[15]
  Potency: inactive
[8]
  Potency: inactive
[9]
  Potency: 60.1 µM (active)
[10]
  Potency: 30.1 µM (active)
[11]
  outcome: inactive
[12]
  Potency: inactive
[17]
  Potency: inactive
[19]
  Potency: inactive
[20]
  Potency: inactive
[13]
  Potency: inactive
[14]
  Potency: inactive

## O=C(NC(=O)c1c(F)cccc1F)Nc1cc(Cl)c(OC(F)(F)C(F)F)c(Cl)c1
[1]
  Potency: inactive
[2]
  Potency: inactive
[3]
  Potency: inactive
[4]
  Potency: 21.7 µM (active)
[5]
  Potency: inactive
[7]
  Potency: inactive
[15]
  Potency: inactive
[8]
  Potency: inactive
[9]
  Potency: inactive
[10]
  Potency: inactive
[11]
  outcome: inactive
[12]
  Potency: inactive
[17]
  Potency: inactive
[13]
  Potency: inactive
[14]
  Potency: inactive

## CCOCn1c(-c2ccc(Cl)cc2)c(C#N)c(Br)c1C(F)(F)F
[1]
  Potency: 3.47 µM (active)
[2]
  Potency: 1.93 µM (active)
[3]
  Potency: 2.17 µM (active)
[4]
  Potency: 1.54 µM (active)
[5]
  Potency: 0.871 µM (active)
[15]
  Potency: 3.86 µM (active)
[9]
  Potency: 6.11 µM (active)
[10]
  Potency: 1.37 µM (active)
[14]
  Potency: 9.69 µM (active)

## Clc1ccc(C(c2ccc(Cl)cc2)C(Cl)(Cl)Cl)cc1
[1]
  Potency: inactive
[2]
  Potency: 18.8 µM (active) and 24.3 µM (active)
[3]
  Potency: 10.6 µM (active) and 7.75 µM (active) and 6.86 µM (active)
[4]
  Potency: 23.7 µM (active) and 19.3 µM (active)
[5]
  Potency: inactive
[15]
  Potency: inactive
[9]
  Potency: 18.8 µM (active) and 30.9 µM (active) and 30.6 µM (active)
[10]
  Potency: 18.8 µM (active) and 30.9 µM (active) and 24.3 µM (active)
[11]
  outcome: inactive
[12]
  Potency: inactive
[13]
  Potency: inactive
[14]
  Potency: inactive

## COc1cccc(C(=O)CCN[C@@H](C)[C@H](O)c2ccccc2)c1
[1]
  Potency: inactive
[2]
  Potency: 6.68 µM (active)
[3]
  Potency: 16.8 µM (active)
[4]
  Potency: 13.3 µM (active)
[5]
  Potency: inactive
[6]
  Potency: inactive
[18]
  Potency: inactive
[7]
  Potency: inactive
[9]
  Potency: 13.3 µM (active)
[10]
  Potency: 10.6 µM (active)
[12]
  Potency: inactive
[14]
  Potency: inactive

## CC(C)CC(C)N (stereo not given)
[1]
  Potency: inactive
[2]
  Potency: inactive
[3]
  Potency: inactive
[4]
  Potency: inactive
[5]
  Potency: inactive
[15]
  Potency: inactive
[9]
  Potency: inactive
[10]
  Potency: inactive
[11]
  outcome: inactive
[12]
  Potency: inactive
[17]
  Potency: inactive
[19]
  Potency: inactive
[20]
  Potency: inactive
[13]
  Potency: inactive
[14]
  Potency: inactive

## N#CCCSCCC#N
[1]
  Potency: inactive
[2]
  Potency: inactive
[3]
  Potency: inactive
[4]
  Potency: inactive
[5]
  Potency: inactive
[6]
  Potency: inactive
[7]
  Potency: inactive
[15]
  Potency: inactive
[8]
  Potency: inactive
[9]
  Potency: inactive
[10]
  Potency: inactive
[11]
  outcome: inactive
[12]
  Potency: inactive
[17]
  Potency: inactive
[20]
  Potency: inactive
[13]
  Potency: inactive
[14]
  Potency: inactive

## CN(C)CCc1c[nH]c2ccc(O)cc12
[1]
  Potency: inactive
[2]
  Potency: inactive
[3]
  Potency: inactive
[4]
  Potency: inactive
[5]
  Potency: inactive
[6]
  Potency: inactive
[18]
  Potency: inactive
[7]
  Potency: inactive
[15]
  Potency: inactive
[8]
  Potency: inactive
[9]
  Potency: inactive
[10]
  Potency: inactive
[11]
  outcome: inactive
[13]
  Potency: inactive
[14]
  Potency: inactive

## O=C(O)c1cc[c]([Hg][Cl])cc1
[1]
  Potency: inactive
[2]
  Potency: inactive
[3]
  Potency: 1.93 µM (active)
[4]
  Potency: 1.54 µM (active)
[5]
  Potency: 54.9 µM (active)
[15]
  Potency: inactive
[9]
  Potency: 17.2 µM (active)
[10]
  Potency: 6.86 µM (active)
[11]
  outcome: inactive
[12]
  Potency: inactive
[17]
  Potency: 49 µM [activator] (active)
[13]
  Potency: inactive
[14]
  Potency: 61.1 µM (active)

## CC(C)OC(=S)S
[1]
  Potency: inactive
[2]
  Potency: 24.3 µM (active)
[3]
  Potency: 27.3 µM (active)
[4]
  Potency: 24.3 µM (active)
[5]
  Potency: 17.4 µM (active)
[15]
  Potency: inactive
[9]
  Potency: inactive
[11]
  outcome: inactive
[12]
  Potency: inactive
[17]
  Potency: inactive
[20]
  Potency: inactive
[13]
  Potency: inactive
